Measurements: the supplement of paper PMC10477191
± gives the standard deviation of the averaged measurements.

system: Drosophila virilis antennal basiconic sensillum AB3; test: odor-evoked OSN spike response (post minus pre-stimulus); higher = stronger neuronal excitation; conditions: odor dilution: 10^-4
Procedure: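 Single sensillum recordings from antennal basiconic sensilla of D. virilis. A 500 ms pulse of odorant (10^-4 in mineral oil or DMSO) was delivered; the response is the change in spike frequency between the 1 s pre- and post-stimulus windows (spikes/s).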

SMILES	odor-evoked OSN spike response
CC(C)=O [acetone]	92.2 ± 20 spikes/s
